RXFP1 antagonist – blocks the human relaxin receptor RXFP1 | hit rate 0.59% among 350,000 | activity change, negative = inhibition, % at 57.5 µM | Q9HBX9 | AID 1259400 | HEK293-RXFP1, relaxin-stimulated cAMP HTRF, 30 min; stronger effect = lower value;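 active = activity change of -60% or lower, but not beyond a set lower limit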; note: % is set by controls: 0 for no effect and ±100 for the full control effect
Target sequence (Q9HBX9 whole entry, looked up): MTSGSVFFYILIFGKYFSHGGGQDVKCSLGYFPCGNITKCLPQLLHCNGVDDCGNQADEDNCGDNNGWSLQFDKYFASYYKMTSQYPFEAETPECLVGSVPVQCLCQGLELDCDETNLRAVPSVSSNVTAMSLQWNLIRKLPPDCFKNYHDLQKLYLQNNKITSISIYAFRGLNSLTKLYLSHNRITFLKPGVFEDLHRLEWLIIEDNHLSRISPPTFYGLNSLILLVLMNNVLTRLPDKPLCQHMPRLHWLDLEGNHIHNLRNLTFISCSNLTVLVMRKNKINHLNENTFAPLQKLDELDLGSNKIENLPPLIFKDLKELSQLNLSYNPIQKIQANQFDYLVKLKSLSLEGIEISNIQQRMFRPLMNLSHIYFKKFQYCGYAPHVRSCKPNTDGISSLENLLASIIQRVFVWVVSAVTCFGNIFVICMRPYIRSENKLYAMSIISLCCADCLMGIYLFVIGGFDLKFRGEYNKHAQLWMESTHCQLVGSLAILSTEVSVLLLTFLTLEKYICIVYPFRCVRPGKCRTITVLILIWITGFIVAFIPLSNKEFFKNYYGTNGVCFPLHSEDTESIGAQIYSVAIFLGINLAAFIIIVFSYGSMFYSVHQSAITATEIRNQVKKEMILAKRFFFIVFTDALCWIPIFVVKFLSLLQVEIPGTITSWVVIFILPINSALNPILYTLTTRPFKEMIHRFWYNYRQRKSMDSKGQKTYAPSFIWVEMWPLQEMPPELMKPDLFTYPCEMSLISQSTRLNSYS
RXFP1 ag – RXFP1 (human) receptor agonism; AID 2676; hit rate 0.3% among 370,000; Potency, µM (top dose mostly 57.5 µM), without a hit: top-dose activation, hits mostly activators; HEK293T-RXFP1 cAMP TR-FRET, 30 min; response scale: percent of porcine relaxin response, buffer zero; Q9HBX9; active = well fitted activation curve with a large enough effect; note: potency is the fitted concentration of half-maximal effect; % is set by controls: 0 for no effect and ±100 for the full control effect; nearly all actives have a fitted effect of over 60% in size
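HEK293 cells stably expressing RXFP1, treated 30 min at 37C with compounds plus PDE4 inhibitor Ro 20174; cAMP measured by HTRF TR-FRET. Normalized to buffer and 29 nM porcine relaxin; EC50 by Hill fit.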
gsp agonist – gsp mutant agonism | gsp mutant cells, cAMP HTRF, 30 min | Potency, µM (series often up to 76.9 µM), inactives show at the top dose activation (cAMP increase), most hits filed as activators | hit rate 0.13% among 340,000 | AID 624287; active = well fitted activation curve with a large enough effect; cell line not stated here;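 note: phosphodiesterase inhibitor Ro 20-1724 added with compounds to block cAMP breakdown; potency is the fitted concentration of half-maximal effect; nearly all actives have a fitted effect of over 60% in size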
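Cells stably selected in G418 were plated at 2000/well, grown 16-24 hr, then given compounds in DMSO with the PDE inhibitor […] (300 uM solution added) for 30 min at 37C; cAMP was read by HTRF.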
FBPA coupling cs – coupling enzyme interference in Giardia aldolase counter-screen | hit rate 0.67% among 290,000 | activity change, negative = inhibition, % at 58.2 µM, hits read low | coupling enzyme system counterscreen, AmpLite Red fluorescence; in the data active = activity change below about -30%; note: % is set by controls: 0 for no effect and ±100 for the full control effect
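Activity here indicates interference with the coupling reaction, not aldolase inhibition. Compounds at 57.5 uM final met coupling enzymes for 10 min at RT; substrate and AmpLite Red detection followed, with a 525/598 nm fluorescence read after 20 min.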
Giardia kill – kills Giardia lamblia. Giardia lamblia trophozoite viability. activity change, % at 7.66 µM, hits read low. hit rate 0.15% among 340,000. AID 540267; in the data active = activity change below about -80%;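 note: parasites exposed to compound for two days anaerobically before the ATP read; % is set by controls: 0 for no effect and ±100 for the full control effect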
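Giardia trophozoites, 100 cells per well, were exposed to compounds for 48 hrs at 37 deg C under anaerobic conditions; viability was then read as ATP content by bioluminescence after 15-30 min at room temperature.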
gsp antag – antagonists of gsp mutant (McCune-Albright syndrome); gsp-mutant cells, cAMP HTRF, 30 min; Potency, µM (series often up to 76.9 µM), for the others: at the top dose activity change, negative = inhibition, most hits filed as inhibitors; hit rate 0.4% among 340,000; calls by dose curve; cell line not stated here;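 note: intracellular cAMP measured with PDE inhibitor Ro 20-1724 present during compound exposure; potency is the fitted concentration of half-maximal effect; % is set by controls: 0 for no effect and ±100 for the full control effect; nearly all actives have a fitted effect of over 65% in size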
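Measurement of cellular cAMP by homogeneous time-resolved fluorescence following a 30 min compound exposure at 37C. The PDE inhibitor […] was present throughout; the assay buffer was DPBS with 0.05% BSA and 0.005% Tween 20.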
Starred values were filed as active, the others as inactive; [ ] = remark or other dose. Hits are enriched below; roughly 1.6% of the tested compounds scored in any of these assays.

Screening COc1ccccc1NC(=O)Cn1cnc2sc(C(=O)Nc3cc(OC)c(OC)c(OC)c3)c(C)c2c1=O returned RXFP1 antagonist 10, RXFP1 ag -1%, gsp agonist 6%, Giardia kill 37 and gsp antag -9%.
O=C1NCCCc2c1oc1ccc(O)cc21 was read as RXFP1 antagonist 16, RXFP1 ag 0%, gsp agonist -18%, FBPA coupling cs 2, Giardia kill 0 and gsp antag 14%.
`Cc1ccc2nsnc2c1NC(=O)c1ccc([N+](=O)[O-])o1` gave RXFP1 antagonist -5, RXFP1 ag 1%, gsp agonist -1%[15.4 µM], FBPA coupling cs -5 and Giardia kill -85*.
Screening Cc1nc2c(ccc3c2ccc2nc(C)sc23)s1 returned RXFP1 antagonist 1, RXFP1 ag -2%, gsp agonist -1%, FBPA coupling cs 0, Giardia kill -19 and gsp antag 11%.
Screening CCc1ccc(-c2[nH]c3c(c2-c2c(-n4cccc4)n(C)c(=O)n(C)c2=O)c(=O)n(C)c(=O)n3C)cc1 returned RXFP1 ag 0%.
`Cc1cc(=O)cc2oc3cc(N)c(-c4c(C)cc(O)cc4O)c(C)c3nc1-2` gave FBPA coupling cs -30*.
Screening Clc1ccc2c(c1)-c1nnc(Br)n1-c1ccccc1S2 returned RXFP1 antagonist -12, RXFP1 ag 1%, gsp agonist 2%, FBPA coupling cs -2, Giardia kill 2 and gsp antag 20µM*.
`COc1ccccc1C(=O)NC(=O)COC(=O)c1nc(Cl)ccc1Cl` gave RXFP1 antagonist -9, RXFP1 ag 0%, gsp agonist 2%[15.4 µM], Giardia kill -12 and gsp antag 3%.
For CC[C@H](C)[C@H](NC(=O)[C@H](Cc1ccc(O)cc1)NC(=O)[C@H](CCCNC(=N)N)NC(=O)[C@H](CCCNC(=N)N)NC(=O)[C@H](CC(C)C)NC(=O)[C@H](CCC(N)=O)NC(=O)[C@@H](NC(=O)[C@H](CCC(=O)O)NC(=O)[C@H](Cc1ccc(O)cc1)NC(=O)[C@H](CCC(N)=O)NC(=O)[C@H](C)NC(=O)[C@H](CCCNC(=N)N)NC(=O)[C@H](CCC(N)=O)NC(=O)[C@H](CCC(=O)O)NC(=O)[C@H](Cc1cnc[nH]1)NC(=O)[C@@H](NC(=O)[C@H](C)NC(=O)[C@H](Cc1ccc(O)cc1)NC(=O)[C@H](CC(=O)O)NC(=O)CNC(=O)[C@@H]1CCCN1C(=O)[C@H](Cc1ccc(O)cc1)NC(=O)[C@H](CCSC)NC(=O)[C@@H]1CCCN1C(=O)[C@H](CCC(=O)O)NC(=O)[C@H](CC(C)C)NC(=O)[C@@H]1CCCN1C(=O)[C@H](C)N)[C@@H](C)O)[C@@H](C)O)C(=O)N[C@@H](CC(N)=O)C(=O)N[C@H](C(=O)N[C@@H](CC(C)C)C(=O)N[C@H](C(=O)N[C@@H](CCCNC(=N)N)C(=O)N1CCC[C@H]1C(=O)N[C@@H](CCCNC(=N)N)C(=O)N[C@@H](Cc1ccc(O)cc1)C(N)=O)[C@@H](C)O)[C@@H](C)O the results were FBPA coupling cs -1.
Screening CCOC(=O)C1=C(C)N=c2s/c(=C/c3ccc(OCC(=O)O)cc3)c(=O)n2C1c1ccc(F)cc1 (stereo not given) returned RXFP1 antagonist -9, RXFP1 ag -1%, gsp agonist 41%, FBPA coupling cs 8, Giardia kill 19 and gsp antag 22µM*.
For COc1cccc(NC(=O)Nc2nc(SC)ns2)c1 the results were RXFP1 antagonist -2, RXFP1 ag 2%, gsp agonist -39%, FBPA coupling cs 0, Giardia kill -12 and gsp antag -24%.
`COc1ccc(CNC(C)C(=O)Nc2ccc3ccccc3c2)cc1OC` (stereo not given) gave RXFP1 antagonist -11, RXFP1 ag 1%, gsp agonist -2%[15.4 µM], FBPA coupling cs 2, Giardia kill 6 and gsp antag 11µM*.
Screening O=C(NCc1cccnc1)Nc1ccc(Cl)cc1 returned RXFP1 antagonist 7, RXFP1 ag 1%, gsp agonist 29%, Giardia kill -1 and gsp antag 11µM*.
`O=C(COC(=O)/C=C/c1ccccc1)NCc1ccc(Cl)cc1` gave RXFP1 antagonist -8, RXFP1 ag 0%, gsp agonist 0%, FBPA coupling cs 0, Giardia kill -6 and gsp antag 10%.
For O=C(CNC(=O)c1ccccc1F)OC1CCOC1=O (stereo not given) the results were RXFP1 antagonist -8, gsp agonist 5%, Giardia kill 7 and gsp antag -21%.
O=C(c1cccc(Cl)c1)N1c2nc(-c3ccco3)nn2C2(CCCCC2)[C@@H]2CCCC[C@@H]21 was read as RXFP1 antagonist -4 and RXFP1 ag 1%.
`N#Cc1ccc2c(c1)C[C@]1(c3ccsc3)Oc3c(c(=O)oc4ccccc34)C2O1` gave RXFP1 ag 5%[11.5 µM] and FBPA coupling cs -2.
OCCCNCc1ccc(N(c2ccccc2)c2ccccc2)cc1 was read as RXFP1 antagonist -69*, RXFP1 ag 0%, gsp agonist inconclusive, FBPA coupling cs -3, Giardia kill -26 and gsp antag 14%.
Screening CC(C)OC(=O)c1cc2c(OCC(O)CNC(C)(C)C)cccc2[nH]1 (stereo not given) returned RXFP1 antagonist 13.
`CC(CC(=O)Nc1ncc([N+](=O)[O-])s1)c1ccccc1` (stereo not given) gave RXFP1 antagonist -12, RXFP1 ag 2%, gsp agonist 9%[15.4 µM], FBPA coupling cs -1, Giardia kill -86* and gsp antag -9%.

Screens: PubChem BioAssay, National Center for Advancing Translational Sciences (NCATS)
